# Shown are actives, neighbours in structure and some others; about 4.1% of the full set was active somewhere.
# hgDAF12 agonist: hgDAF-12 agonism, primary luciferase screen; AID 687014; activation, % at 6.8 µM; hit rate 1.8% among 370,000; HEK293 GAL4-hgDAF12 UAS-luciferase reporter, agonist luminescence; normalized to butyrate control;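 active = activation above a cutoff set at the mean of all screened compounds plus 3 SD, cut at about 10% in these data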;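 note: 0% = DMSO wells and 100% = sodium butyrate wells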
# DAX1 inh-1: blocks DAX1 repression of SF-1 activated StAR promoter. AID 652010. HEK293T StAR-luciferase reporter, SF-1/DAX-1 repression relief. inhibition, % at 6.8 µM. hit rate 1.1% among 370,000;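 active = inhibition above the mean over all tested compounds plus 3 SD, cut at about 3.6% in these data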;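 note: 0% = DAX-1 cells with DMSO and 100% = cells lacking DAX-1 with DMSO; higher inhibition means more luminescence from relief of DAX-1 repression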
# ssDAF-12 act: activates DAF-12 receptor from parasite S. stercoralis | AID 652126 | HEK293 ssDAF-12/GRIP1 lit1-tk-luc reporter, luminescence; % of 3 µM dafachronic acid response | activation, % at 6.8 µM | hit rate 1% among 370,000;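 active = activation above the mean over all tested compounds plus 3 SD, cut at about 0.9% in these data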;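 note: 0% = DMSO-only wells and 100% = 3 µM delta7-dafachronic acid wells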
# DAX1 inh-2: inhibitors of human orphan nuclear receptor DAX1 (NR0B1); P51843; HEK293 Gal4-DAX1 luciferase reporter, luminescence; inhibition, % at 6.75 µM; hit rate 0.99% among 340,000; AID 504766;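 active = inhibition above the mean over all tested compounds plus 3 SD, cut at about 4.2% in these data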;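 note: 0% = DAX1-transfected cells with DMSO and 100% = empty-vector control cells with DMSO; inhibition shows as a rise in luminescence from relieved DAX1 repression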
# hcDAF-12 act: activates DAF-12 receptor from parasite H. contortus; activation, % at 6.8 µM; HEK293 hcDAF-12 lit1-tk-luc reporter, luminescence; 0% DMSO, 100% Δ7-dafachronic acid; hit rate 1.4% among 370,000;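 active = activation above the mean of all tested compounds plus 3 SD, cut at about 5.5% in these data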;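 note: 100% = response to 3 µM Δ7-dafachronic acid high control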
# hgDAF12 conf: confirmation of H. glycines DAF-12 agonists | HEK293 GAL4-hgDAF12 luciferase reporter, agonist mode; percent of butyrate response | AID 743050 | shares compounds with hgDAF12 agonist | hit rate 80% among 3,300 | activation, % at 6.8 µM;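 active = mean activation over triplicate wells above the hit cutoff derived from the earlier primary screen, cut at about 11% in these data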;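 note: 0% = DMSO low control and 100% = 2 mM sodium butyrate high control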
# LXRb DAF12 ctr: LXR-beta agonism as DAF-12 counter-screen | shares compounds with hgDAF12 agonist | activation, % at 6.8 µM | AID 743051 | HEK293 Gal4-LXR luciferase reporter, 24 h | 3,300 tested, under 10 active;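 active = mean activation of the triplicate above a set limit carried over from the primary screen, none filed active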
# Target sequence (P55055 whole entry, looked up, the tested form may be a part): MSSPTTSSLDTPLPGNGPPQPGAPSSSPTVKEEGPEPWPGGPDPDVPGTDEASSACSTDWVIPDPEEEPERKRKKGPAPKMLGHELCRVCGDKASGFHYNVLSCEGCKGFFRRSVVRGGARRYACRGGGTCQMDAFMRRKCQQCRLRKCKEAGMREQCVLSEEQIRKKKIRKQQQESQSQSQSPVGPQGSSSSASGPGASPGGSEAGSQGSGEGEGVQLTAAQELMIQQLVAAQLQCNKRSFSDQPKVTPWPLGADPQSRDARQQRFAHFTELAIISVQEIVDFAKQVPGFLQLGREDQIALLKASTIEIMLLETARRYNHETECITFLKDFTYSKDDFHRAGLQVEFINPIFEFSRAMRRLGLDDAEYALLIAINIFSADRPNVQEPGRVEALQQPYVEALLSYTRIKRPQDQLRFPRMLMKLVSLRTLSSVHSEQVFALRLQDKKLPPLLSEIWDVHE
# Active calls of the source: *; . = no result given.
SMILES,hgDAF12 agonist,DAX1 inh-1,ssDAF-12 act,DAX1 inh-2,hcDAF-12 act,hgDAF12 conf,LXRb DAF12 ctr
COc1ccccc1-c1cc(C(=O)N2CCOCC2)no1,16.6*,1.9,-0.4,2.5,2.6,11.9*,0.5
CCOc1ccc2[nH]c3c(NCCN(CC)CC)ncnc3c2c1,0.7,0.3,-1.1,-0.1,0.5,.,.
Cn1nc(C2CC2)cc1NC(=O)C1(C)CCN1C(=O)CC(c1ccccc1)c1ccccc1 (configuration not stated),-3.9,-0.8,-1.1,.,-1.3,.,.
N#CCCN(Cc1ccccc1)C(C(=O)NC1CCCCC1)c1ccnc2ccccc12 (configuration not stated),-2.6,1.5,-1.0,.,-2.3,.,.
COc1ccc2c(c1)[C@@H](NC(=O)c1ccncc1)[C@@H]1Cc3ccccc3[C@H]21,1.0,1.4,-0.8,.,0.4,.,.
COc1ccc(C2NN=C(c3ccc(C)cc3)S2)cc1OC (configuration not stated),17.8*,3.1,0.2,3.9,3.2,17.9*,0.9
COc1ccc(C2Nc3ccccc3C(=O)N2NC(C)=O)cc1OC (configuration not stated),-1.7,0.7,-1.1,2.0,-1.1,.,.
Nc1nc2ccc(Cl)cc2cc1C(=O)NCc1ccccc1Br,-0.8,-1.0,0.3,.,3.8,.,.
COc1ccc(C(=O)O/N=C(\N)c2ccccc2)cc1OC,16.5*,2.1,-0.2,5.9*,5.2,11.7*,0.7
COc1ccc(OC)c(NC(=O)CN2C(=O)C(=O)N(Cc3ccccc3)C2=O)c1,-1.1,0.1,-0.7,0.0,1.1,.,.
N/C(=N\OC(=O)c1ccc(Br)o1)c1cccnc1,14.5*,1.6,-1.8,1.4,0.9,6.6,0.3
Cc1ccc2nc(-c3ccc(O)cc3)c(Nc3ccc4c(c3)OCCO4)n2c1,16.5*,1.8,-0.3,0.3,4.0,-0.5,0.0
CSc1ccc(/C=N/NC(=O)c2ccccc2Cl)cc1,18.3*,-1.4,-0.8,1.4,3.6,13.0*,0.4
CSc1ccc(/C=N/NC(=O)c2cccs2)cc1,16.0*,2.5,0.4,.,6.3*,17.9*,0.9
CCOc1cc(/C=N/NC(=O)c2ccc(NC(=O)C3CC3)cc2)ccc1O,-1.8,-2.2,-0.7,-0.3,2.8,.,.
O=C(CSc1nnc(NC2CCCCC2)s1)Nc1ccc2c(c1)C(=O)c1ccccc1C2=O,14.0*,3.1,-0.2,11.7*,3.7,13.8*,0.4
Cc1ccc(N=Cc2c(O)[nH]c3ccccc23)c([N+](=O)[O-])c1,14.8*,4.1*,0.3,0.4,0.8,12.3*,0.5
CCOC(=O)c1cnc(SCCc2ccccc2)nc1N,16.0*,4.5*,1.4*,2.9,5.4,19.5*,0.8
CCOc1ccc(-c2cnc3cccnn23)cc1,15.0*,3.5,0.0,.,4.5,11.2*,0.5
Cc1c(/C=C/C(=O)c2ccc(O)cc2)cnn1C,16.9*,1.7,0.5,4.2,3.8,9.1,0.4
CN1CCN(/N=C/c2ccc(-c3ccccc3)cc2)CC1,14.4*,1.0,-0.2,0.1,2.5,12.5*,0.6
COc1ccc(O)c(C2=Nc3ccccc3N=C(c3ccccc3)C2)c1,14.1*,1.3,-0.1,3.0,3.0,-0.2,0.0
C#CCN(Cc1cccc(F)c1)C(=O)c1nnc2c3ccccc3n(S(=O)(=O)c3ccc(C)cc3)c2n1,-1.4,-0.3,-0.9,.,1.1,.,.
COc1ccc(-n2ncc3c(NC(C)C)ncnc32)cc1,18.9*,3.3,0.7,0.0,5.4,16.7*,0.9
Cc1occc1C(=O)O/N=C(\N)c1ccccc1,13.8*,2.5,0.1,.,4.9,13.5*,0.9
SMILES,hgDAF12 agonist,DAX1 inh-1,ssDAF-12 act,DAX1 inh-2,hcDAF-12 act,hgDAF12 conf,LXRb DAF12 ctr
O=C(c1ccc(F)cc1Cl)N(Cc1ccccn1)CC1CCCO1 (configuration not stated),31.3*,0.3,-0.9,.,-1.8,0.8,0.0
C=CC[C@]1(c2ccccc2)C(=O)N2C[C@H]3CON(C)[C@H]3C[C@H]2c2ccccc21,1.2,0.9,-1.2,.,0.4,.,.
O=C(C=C1SCCS1)/C=C/c1ccco1,14.8*,3.7*,0.2,0.0,3.6,14.3*,0.7
c1ccc(N2CCN(CC3CCCCC3)CC2)cc1,2.4,0.2,-1.4,0.7,0.6,.,.
COc1ccc(-c2nnn(CC(=O)N(CCCN3CCOCC3)C(C(=O)NC3CCCC3)c3ccc(C)o3)n2)cc1 (configuration not stated),3.1,-0.1,-1.7,2.0,-0.8,.,.
COc1ccccc1-c1cc(C(=O)Nc2cccnc2Cl)no1,-1.1,-0.3,-1.3,-1.3,-1.5,.,.
CCN(CC)CCOC(=O)c1ccc(NC(=O)c2cn(-c3ccccc3)nc2-c2cccs2)cc1,14.9*,3.0,-0.3,2.4,3.7,7.5,0.1
COc1cccc(-c2noc(-c3ccc(Br)o3)n2)c1,15.8*,4.4*,-0.4,2.6,3.3,17.2*,0.6
Nc1c(C(=O)N2CCOCC2)sc2nc3c(cc12)CCC3,15.9*,2.4,0.0,-0.4,3.8,12.8*,0.6
CC(=O)/C=C(\C)Nc1ccc(-c2cnc(-c3ccccc3)o2)cc1,17.8*,4.0*,0.6,3.8,6.2*,13.1*,0.8
CCCCc1c(-c2ccccc2OC)ncn1Cc1cccc(OC)c1,-2.7,-1.4,-1.3,.,-2.0,.,.
CC(=O)N1CCCN(C(=O)Cn2cnc3ccccc3c2=O)CC1,-2.0,-0.9,-0.9,.,-1.3,.,.
COc1cccc(CNC(=O)CCNC(=O)c2ccco2)c1,0.0,0.2,-1.1,2.2,0.0,.,.
O=S1(=O)N[C@@H](Cc2ccccc2)COc2cccc(NCCO)c21,4.8,-0.2,-0.7,.,0.4,.,.
O=C(CN1CCCCCC1)Nc1ccc([N+](=O)[O-])cc1Br,2.9,0.0,-1.3,-0.8,-1.0,.,.
O=C(N/N=C/c1c[nH]c2ccccc12)c1ccncc1,2.7,0.0,-0.5,1.7,4.9,.,.
Cc1nn(C)cc1/C=C/C(=O)c1ccccc1,18.1*,3.0,0.4,2.7,4.6,16.2*,0.8
O=C1N(CCCO)CCC12CCC(c1ccccc1)CC2 (configuration not stated),5.6,0.0,-0.5,.,-1.6,.,.
S=C(NCCc1ccc(Cl)cc1)NC1CC1,15.7*,-0.2,-0.5,1.4,-0.8,2.1,0.0
Cc1ccc(S(=O)(=O)N2CCOCC2)cc1C(=O)N1CC(C)OC(C)C1 (configuration not stated),-0.4,-1.6,-0.6,-0.1,0.4,.,.
COc1cccc(C2c3[nH]c4ccccc4c3C[C@H]3C(=O)N(c4ccccc4C(=O)N4CCC[C@H]4C(=O)O)C(=O)N23)c1 (some centres not stated),4.5,0.9,0.0,0.8,4.4,.,.
